Laboratory results published in PubChem BioAssay (NCI).
Several values for one entry are separate records, joined by “and”; a condition that tells them apart may be missing. Identical values can stand only once. This is part of a sample that, as a whole, favours compounds with a hit. Of some 79,000 tested, about 15% had one in any assay. A number with no mark means an inactive call. Activity calls are given as the source filed them. Cut-off read from the data, not from the text of the source: active = growth inhibition above about 70%; inactive = the rest.

Columns and labels:
[1] = NCI Yeast Anticancer Drug Screen. Data for the rad50 strain (AID 155);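 note: 0% = growth of vehicle-only cultures of the same strain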; details: S. cerevisiae rad50 strain growth inhibition, hits give high values
Outline: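 Relative growth inhibition (compound vs vehicle) was measured in yeast with a defined repair-gene alteration.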

[2] = NCI Yeast Anticancer Drug Screen. Data for the mec2-1 strain (AID 157); details: S. cerevisiae mec2-1 strain, hits give high values
Outline: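 Mutant yeast (mec2-1) grown with compound; growth inhibition relative to vehicle control reported.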

[3] = NCI Yeast Anticancer Drug Screen. Data for the cln2 rad14 strain (AID 165);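 note: 0% = growth equal to vehicle treated cultures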; details: S. cerevisiae cln2 rad14 strain, hits give high values
Outline: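 Readout is yeast growth inhibition versus vehicle-treated controls, using a strain with cln2 and rad14 alterations exposed to compound.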

[4] = NCI Yeast Anticancer Drug Screen. Data for the bub3 strain (AID 167); details: S. cerevisiae bub3 mutant strain, hits give high values
Outline: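 Screening used yeast with an engineered genetic alteration affecting cell cycle control. Compound-exposed cultures were compared with vehicle cultures, and reduced growth was taken as inhibition.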

[5] = NCI Yeast Anticancer Drug Screen. Data for the mlh1 rad18 strain (AID 175); details: S. cerevisiae mlh1 rad18 strain growth inhibition, hits give high values
Outline: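 Genetically defined yeast (DNA repair-deficient) exposed to compounds; growth inhibition determined relative to vehicle.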

[6] = NCI Yeast Anticancer Drug Screen. Data for the sgs1 mgt1 strain (AID 161);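 note: 0% = growth of cultures given vehicle only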; details: S. cerevisiae sgs1 mgt1 strain, hits give high values
Outline: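 Yeast cells carrying a defined DNA-repair defect were exposed to test compounds. Growth inhibition was measured relative to vehicle-treated controls.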

[7] = at 5.0 µM (retest, dose inferred, filed as 0.5)
[8] = at 50.0 µM (retest, dose inferred, filed as 5.0)

| Compound | growth inhibition [1, 7] | growth inhibition [1, 8] | growth inhibition ([1]; at 50.0 µM) | growth inhibition [2, 7] [%] | growth inhibition [2, 8] | growth inhibition ([2]; at 50.0 µM) | growth inhibition [3, 7] [%] | growth inhibition [3, 8] | growth inhibition ([3]; at 50.0 µM) | growth inhibition [4, 7] | growth inhibition [4, 8] | growth inhibition ([4]; at 50.0 µM) | growth inhibition [5, 7] | growth inhibition [5, 8] | growth inhibition ([5]; at 50.0 µM) | growth inhibition ([6]; at 50.0 µM) | growth inhibition [6, 7] [%] | growth inhibition [6, 8] |
| --- | --- | --- | --- | --- | --- | --- | --- | --- | --- | --- | --- | --- | --- | --- | --- | --- | --- | --- |
| NC(=S)N/N=C\c1nccc2c(C(F)(F)C(F)(F)C(F)(F)F)cccc12 | 26% | 61% | 57.9% | 39 | 69% | 74.5% (active) | 10 | 62% | 69.6% | 11% | 81% (active) | 75.6% (active) | 24% | 69% | 73.3% (active) |  |  |  |
| CC(=O)Nc1cccc2cc(O)ccc12 |  |  | 16.8% and 18.5% and 17% |  |  | -5.9% and 4.7% and -9.55% |  |  | -11.6% and -20.1% and 11.6% |  |  | -11.8% and -11.7% and -4.3% |  |  | 23.2% and 18.1% and 22.8% | -2.2% and -3.8% and 10.3% |  |  |
| ON=C1c2ccccc2-c2ccccc21 | 8% | 58% | 54.2% |  |  |  | -12 | -6% | -68.6% | -4% | 9% | 30.9% | 9% | 58% | 71.7% (active) | 41.5% | 2 | 30% |
| CC(=O)[O-].CC(=O)[O-].CC(=O)[O-].CC(=O)[O-].Cn1c(=O)c2[nH]cnc2n(C)c1=O.Cn1c(=O)c2[nH]cnc2n(C)c1=O.[Rh+2].[Rh+2] |  |  |  | 12 | 23% | 27.6% | 9 | 9% | -5.35% | 11% | 19% | -29.4% | 48% | 62% | 23.1% | -39.7% | 12 | 13% |
| CCCN(CCC)C(=S)N/N=C(/C)c1ccccc1O | -8% | 98% (active) | 77.8% (active) |  |  |  | -26 | 97% (active) | 86.8% (active) | -58% | 98% (active) | 89% (active) | -23% | 98% (active) | 90.8% (active) | 87.2% (active) | -29 | 97% (active) |
| O=C1c2ccccc2C(=O)N1c1ccccc1 |  |  |  | -3 | -1% | -5.9% | 3 | 7% | 42.2% | 36% | 15% | 2.3% | -1% | 2% | 16.4% | 20% | 1 | 5% |
| Oc1ccc2ccc3ccccc3c2c1 | 5% | 99% (active) | 99.5% (active) | 2 | 99% (active) | 99.5% (active) | -3 | 99% (active) | 99.5% (active) | -3% | 98% (active) | 99.5% (active) | 2% | 99% (active) | 99.5% (active) |  |  |  |
| CNC(=N)c1ccc(NC(=N)c2ccc(NC(=O)c3ccc(C(=O)Nc4ccc(C(=N)Nc5ccc(C(=N)NC)cc5)cc4)cc3)cc2)cc1 | 74% (active) | 54% | 70.2% (active) |  |  |  | 47 | 42% | 11.7% | 79% (active) | 74% (active) | 46.6% | 87% (active) | 69% | 87.5% (active) | 53.8% | 52 | 61% |
| O=CNNC(=O)Nc1ccc(Cl)cc1 |  |  |  |  |  |  | 32 | 19% | 22.1% | 4% | 0% | 14.6% | 20% | 21% | 7.2% | -8.8% | 20 | 11% |
| Cc1cc(C)nc(/C=C/c2ccc(/C=C/c3cc(C)cc(C)n3)cc2)c1 | -20% | -4% |  | -8 | 4% | 2.65% | -4 | -11% | -19.6% | -7% | -11% | 0.4% | -11% | 3% | 5.5% | 11.9% | 7 | -1% |
